Experimental data taken from PubChem BioAssay AID1159580 (chemical genetic matrix, 2015).
The campaign covered roughly 5,500 compounds. About 2,000 (36%) were called active. Roughly 18% stayed inconclusive and do not appear here. No stated cut-off is given here; in the data, active means normalized growth mostly below about 0.91 (no sharp cut-off); inconclusive means no clear call, values can overlap the other calls; inactive means mostly above about 0.92. The list shows a part of the results.

Assay: chemical genetic growth profiling, strain panel (AID 1159580);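 further: tested at 20 µM; growth read once vehicle control cultures reached saturation at 30 °C; 1 = growth at the plate median or of vehicle wells; lower values mean less growth of the strain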
Conditions: growth OD

Measured: normalized growth

CC1=CC(=O)C2=C(C)CC(O)C3C(C)C(=O)OC3C12 (stereo not drawn)
inactive: S. cerevisiae deletion strains, locus YBR021W, strain FUR4, hits give low values 1.01 | S. cerevisiae deletion strains, locus YBR229C, strain ROT2, hits give low values 1 | S. cerevisiae deletion strains, locus YCL029C, strain bik1, hits give low values 1.02 | S. cerevisiae deletion strains, locus YDL035C, strain GPR1, hits give low values 1.03 | S. cerevisiae deletion strains, locus YDL074C, strain BRE1, hits give low values 1.06 | S. cerevisiae deletion strains, locus YDL101C, strain DUN1, hits give low values 1.01 | S. cerevisiae deletion strains, locus YDL185W, strain tfp1, hits give low values 1.02 | S. cerevisiae deletion strains, locus YDL192W, strain arf1, hits give low values 1.01 | S. cerevisiae deletion strains, locus YDR101C, strain arx1, hits give low values 1.06 | S. cerevisiae deletion strains, locus YDR162C, strain NBP2, hits give low values 0.989 | S. cerevisiae deletion strains, locus YDR318W, strain mcm21, hits give low values 0.994 | S. cerevisiae deletion strains, locus YDR388W, hits give low values 1.02 | S. cerevisiae deletion strains, locus YDR502C, strain sam2, hits give low values 1.04 | S. cerevisiae deletion strains, locus YEL061C, strain CIN8, hits give low values 1 | S. cerevisiae deletion strains, locus YER110C, hits give low values 1.02 | S. cerevisiae deletion strains, locus YER155C, strain BEM2, hits give low values 1 | S. cerevisiae deletion strains, locus YER167W, strain BCK2, hits give low values 1 | S. cerevisiae deletion strains, locus YGL078C, strain dbp3, hits give low values 1.03 | S. cerevisiae deletion strains, locus YGL086W, strain mad1, hits give low values 1.04 | S. cerevisiae deletion strains, locus YGL248W, strain PDE1, hits give low values 0.997 | S. cerevisiae deletion strains, locus YGR135W, strain pre9, hits give low values 1.02 | S. cerevisiae deletion strains, locus YGR229C, strain SMI1, hits give low values 1.01 | S. cerevisiae deletion strains, locus YGR252W, strain gcn5, hits give low values 0.969 | S. cerevisiae deletion strains, locus YHR030C, strain SLT2, hits give low values 0.999 | S. cerevisiae deletion strains, locus YHR079C, strain IRE1 (second series), hits give low values 1.02 | S. cerevisiae deletion strains, locus YHR094C, strain hxt1, hits give low values 1.01 | S. cerevisiae deletion strains, locus YHR129C, strain ARP1, hits give low values 1.01 | S. cerevisiae deletion strains, locus YHR200W, strain rpn10, hits give low values 1.02 | S. cerevisiae deletion strains, locus YIL066C, strain RNR3, hits give low values 0.993 | S. cerevisiae deletion strains, locus YIL073C, strain SPO22, hits give low values 1.08 | S. cerevisiae deletion strains, locus YIL125W, strain kgd1, hits give low values 1.03 | S. cerevisiae deletion strains, locus YIR030C, strain dcg1, hits give low values 1.01 | S. cerevisiae deletion strains, locus YJL095W, strain BCK1, hits give low values 0.985 | S. cerevisiae deletion strains, locus YJL134W, strain LCB3, hits give low values 0.996 | S. cerevisiae deletion strains, locus YJL168C, strain set2, hits give low values 1.01 | S. cerevisiae deletion strains, locus YJL187C, strain SWE1 (second series), hits give low values 0.997 | S. cerevisiae deletion strains, locus YJR043C, strain POL32, hits give low values 1.01 | S. cerevisiae deletion strains, locus YJR075W, strain HOC1, hits give low values 0.992 | S. cerevisiae deletion strains, locus YKL009W, strain mrt4, hits give low values 1.01 | S. cerevisiae deletion strains, locus YKL068W, hits give low values 0.999 | S. cerevisiae deletion strains, locus YKL085W, strain MDH1 (second series), hits give low values 0.992 | S. cerevisiae deletion strains, locus YKL085W, strain MDH1, hits give low values 0.992 | S. cerevisiae deletion strains, locus YKL190W, strain CNB1, hits give low values 1.01 | S. cerevisiae deletion strains, locus YKR001C, strain vps1, hits give low values 1.05 | S. cerevisiae deletion strains, locus YLR039C, strain RIC1, hits give low values 1.07 | S. cerevisiae deletion strains, locus YLR058C, strain SHM2, hits give low values 0.99 | S. cerevisiae deletion strains, locus YLR102C, strain apc9, hits give low values 1.02 | S. cerevisiae deletion strains, locus YLR262C, strain YPT6, hits give low values 1.04 | S. cerevisiae deletion strains, locus YLR268W, strain sec22, hits give low values 1.07 | S. cerevisiae deletion strains, locus YLR330W, strain CHS5, hits give low values 1.01 | S. cerevisiae deletion strains, locus YLR342W, strain FKS1 (second series), hits give low values 1.06 | S. cerevisiae deletion strains, locus YLR371W, strain rom2, hits give low values 1.05 | S. cerevisiae deletion strains, locus YLR418C, strain cdc73, hits give low values 1.01 | S. cerevisiae deletion strains, locus YML016C, strain PPZ1, hits give low values 1 | S. cerevisiae deletion strains, locus YML032C, strain rad52, hits give low values 0.988 | S. cerevisiae deletion strains, locus YML124C, strain tub3, hits give low values 1.01 | S. cerevisiae deletion strains, locus YMR078C, strain ctf18, hits give low values 1.03 | S. cerevisiae deletion strains, locus YMR223W, strain ubp8, hits give low values 0.99 | S. cerevisiae deletion strains, locus YMR307W, strain GAS1, hits give low values 1.02 | S. cerevisiae deletion strains, locus YNL067W, strain RPL9B, hits give low values 1 | S. cerevisiae deletion strains, locus YNL153C, strain GIM3, hits give low values 0.999 | S. cerevisiae deletion strains, locus YNL233W, strain BNI4, hits give low values 1 | S. cerevisiae deletion strains, locus YNL250W, strain rad50, hits give low values 1.03 | S. cerevisiae deletion strains, locus YNL271C, strain bni1, hits give low values 1.02 | S. cerevisiae deletion strains, locus YNL298W, strain CLA4, hits give low values 1.01 | S. cerevisiae deletion strains, locus YNL307C, strain MCK1, hits give low values 1.03 | S. cerevisiae deletion strains, locus YNL322C, strain KRE1, hits give low values 1 | S. cerevisiae deletion strains, locus YNR052C, strain pop2, hits give low values 1.01 | S. cerevisiae deletion strains, locus YOL006C, strain TOP1, hits give low values 1.13 | S. cerevisiae deletion strains, locus YOL012C, strain htz1 0.87 | S. cerevisiae deletion strains, locus YOL147C, strain pex11, hits give low values 1.03 | S. cerevisiae deletion strains, locus YOR061W, strain CKA2, hits give low values 1.01 | S. cerevisiae deletion strains, locus YOR069W, strain VPS5, hits give low values 1 | S. cerevisiae deletion strains, locus YOR136W, strain idh2, hits give low values 1.03 | S. cerevisiae deletion strains, locus YOR144C, strain elg1, hits give low values 1.01 | S. cerevisiae deletion strains, locus YOR184W, strain ser1, hits give low values 1.06 | S. cerevisiae deletion strains, locus YOR316C, strain cot1, hits give low values 1.01 | S. cerevisiae deletion strains, locus YPR119W, strain clb2, hits give low values 1.02 | S. cerevisiae deletion strains, locus YPR141C, strain kar3, hits give low values 1 | S. cerevisiae deletion strains, locus YPR163C, strain tif3, hits give low values 1.01 | S. cerevisiae deletion strains, locus YPR167C, strain met16, hits give low values 1.03 | S. cerevisiae deletion strains, strain wtn01, hits give low values 1.08 | S. cerevisiae strains, strain wild type, hits give low values 0.998
